High-throughput results deposited in PubChem BioAssay by several laboratories.
The list is not random: actives were taken first. Their share in the collection is about 1.5%.
LANA-H2B inh: blockers of LANA interaction with H2A/H2B – biochemical, FP readout, HTS, primary screen; cell-free LANA-H2A/H2B peptide, fluorescence polarization; inhibition, % (concentration not given with the values); actives 0.6% (n = 320,000); in the data active = inhibition mostly above about 10%, no sharp cut-off; inactive = mostly below about 6.7%
GLD-1 RNA inh: GLD-1/TGE RNA complex disruptors, primary screen, biochemical, fluorescence polarization; AID 2280, 2010; actives 0.44% (n = 320,000); purified GLD-1 + fluorescein TGE RNA; inhibition, % at 5.96 µM;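 active = percent inhibition above a per-plate cutoff, the plate mean of test compounds plus 3 SD, cut at about 30% in these data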;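 also: 0% = DMSO wells with GLD-1 and probe and 100% = wells lacking GLD-1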
Keap1-Nrf2 PPI: Keap1-Nrf2 protein-protein interaction inhibitors, primary screen, biochemical, fluorescence polarization, single point; Kelch-like ECH-associated protein 1 (Homo sapiens), Q14145; Keap1 Kelch-Nrf2 peptide fluorescence polarization, 1536-well; inhibition, % at 9.4 µM; actives 0.15% (n = 340,000); in the data active = inhibition above about 12%; inconclusive = no clear call, values can overlap the other calls; inactive = below about 7.3%;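 also: human Keap1 Kelch domain with fluorescein labeled Nrf2 9mer peptide probe; 0% = neutral control wells and 100% = peptide positive control; higher means more block of Keap1 binding to Nrf2 peptide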
EBV gp42 inh: Epstein-Barr virus gp42 inhibitors, primary screen, biochemical, uHTS, fluorescence polarization; Glycoprotein 42 (Epstein-Barr virus (strain AG876)), Q1HVG2; Fluorescence polarization binding assay, mP read-out; inhibition, % (tested at 21.74 µM); actives 0.42% (n = 220,000); AID 1085, 2008; in the data active = inhibition above about 50%
LANA DNA inh: inhibitors of KSHV C-LANA binding to DNA, primary screen, biochemical, fluorescence polarization, FAM-LBS DNA, MBP-C-LANA, single point | Kaposi's sarcoma herpesvirus LANA C-terminal domain (residues 932-1162) DNA binding | inhibition, % at 9 µM | actives 0.078% (n = 340,000) | AID 504423, 2011;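 active = highest replicate inhibition at or above 60% at 9 µM, even if other replicates fall short; inactive = all replicates below 60% inhibition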;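 also: 0% = neutral control wells and 100% = 4 µM acridine orange control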
E coli Lon inh: inhibitors of E. coli Lon protease, primary screen, biochemical, fluorescence polarization; P0A9M0; purified E. coli Lon protease; inhibition, % at 7.94 µM; actives 0.42% (n = 360,000); in the data active = inhibition above about 13%, passing the limit was not always enough;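 also: 0% = enzyme with probe and DMSO and 100% = no enzyme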
Target sequence (P0A9M0 whole entry, looked up): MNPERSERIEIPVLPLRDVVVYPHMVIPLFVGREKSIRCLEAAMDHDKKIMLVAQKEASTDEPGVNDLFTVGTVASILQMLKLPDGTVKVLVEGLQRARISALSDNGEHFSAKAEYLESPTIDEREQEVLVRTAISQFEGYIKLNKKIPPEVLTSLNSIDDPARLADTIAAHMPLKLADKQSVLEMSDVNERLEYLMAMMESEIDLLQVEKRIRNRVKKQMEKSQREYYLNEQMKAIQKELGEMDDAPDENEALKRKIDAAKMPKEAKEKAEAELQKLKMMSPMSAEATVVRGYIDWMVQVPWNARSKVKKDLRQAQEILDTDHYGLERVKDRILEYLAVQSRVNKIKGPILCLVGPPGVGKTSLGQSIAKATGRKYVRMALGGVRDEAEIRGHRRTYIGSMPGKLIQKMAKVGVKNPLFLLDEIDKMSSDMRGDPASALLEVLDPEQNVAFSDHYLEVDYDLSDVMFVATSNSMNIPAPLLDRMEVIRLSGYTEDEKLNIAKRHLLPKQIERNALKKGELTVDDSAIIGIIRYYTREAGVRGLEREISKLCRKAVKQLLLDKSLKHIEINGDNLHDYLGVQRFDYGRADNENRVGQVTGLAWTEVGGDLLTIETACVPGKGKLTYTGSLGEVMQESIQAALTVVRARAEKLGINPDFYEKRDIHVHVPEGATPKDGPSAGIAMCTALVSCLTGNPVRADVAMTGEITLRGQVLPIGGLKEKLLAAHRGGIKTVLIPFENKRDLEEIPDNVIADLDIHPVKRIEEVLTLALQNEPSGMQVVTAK
GLD1 RNA confirm: GLD-1/TGE RNA binding inhibitors, retest, confirmation, biochemical, fluorescence polarization, triplicate | shares compounds with GLD-1 RNA inh | GLD-1/FL-TGE RNA fluorescence polarization | inhibition, % at 5.96 µM | actives 10% (n = 550) | AID 2459, 2010;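 active = average inhibition across triplicates above the hit cutoff set in the primary screen, cut at about 32% in these data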;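 also: 0% = GLD-1 with RNA probe and DMSO and 100% = wells lacking GLD-1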
* marks the source's active call; other numbers are inactive results; u = inconclusive; x = no result shown; + = active, no number.

SMILES	LANA-H2B inh	GLD-1 RNA inh	Keap1-Nrf2 PPI	EBV gp42 inh	LANA DNA inh	E coli Lon inh	others
CN(C)c1ccc(C(=O)/C=C/c2cccnc2)cc1	-0.7	-4.6	2.6	x	1.9	-0.8
CCn1c(-c2ccccc2Cl)nn(CC(=O)Nc2ccc(OC)cc2)c1=S	-1.2	-0.5	2.1	-20.9	2.5	-0.2
Cc1ccc(S(=O)(=O)N(C)Cc2ccc(C(=O)N/N=C3\CCCC(=O)C3)cc2)cc1	-3.3	49.1*	-7.6	-18.9	1.0	13.6	GLD1 RNA confirm=2.8
CCn1c(CSc2nnc(-c3ccncc3)n2CCOC)nc2cc(C(=O)O)ccc21	-1.7	14.4	-3.5	8.0	2.0	4.8
COC(=O)c1[nH]c2ccc(F)cc2c1NC(=O)C1=COCCO1	11.5*	-0.3	-0.1	-10.6	-0.9	0.2
O=C(c1cccc(Br)c1)N1CCCc2ccccc21	-15.8	3.6	1.5	x	-1.3	7.6
Cn1cc(/C=C2\SC(=S)N(NC(=O)c3ccccc3)C2=O)c2ccccc21	-488.3	-158.3	-3.8	89.3*	-0.2	-91.7
Cc1cc(C)n(CC(=O)NNC(=O)CC(C)c2ccccc2)n1 (stereo unspecified)	x	3.0	0.8	x	73.3*	1.2
COc1ccc2c(c1)c1nc3ccccc3nc1n2Cc1ccc(OC(C)C)c(OC)c1	-5.9	17.1	-2.0	80.0*	12.9	-0.2
CCCCNC(=O)C1(C)CCCCN1C(=O)c1oc2ccccc2c1C (stereo unspecified)	x	x	x	x	x	-1.2
COc1ccc(/C=C2\SC(=O)N(CCc3nnc(N)s3)C2=O)cc1	3.7	7.2	-4.7	-10.9	-0.1	-3.5
CC(=O)N1CCc2c(sc(NC(=O)CCS(=O)(=O)c3ccccc3)c2C(N)=O)C1	32.6*	25.8	-0.5	x	1.2	13.1
CN1CCCC1CCNc1ccc2sc3ccccc3c(=O)c2c1 (stereo unspecified)	-12.0	38.5*	-7.0	x	-3.8	-18.2
CC(NC(=O)C1CCC(CNS(=O)(=O)c2ccccc2)CC1)c1ccccc1 (stereo unspecified)	-0.7	0.0	0.5	x	0.1	-7.6
CNC(=O)C1Cc2c(-c3ccc4c(c3)OCO4)ccnc2O1 (stereo unspecified)	x	x	x	x	x	1.3
OC[C@@H]1CCCN1Cc1cn(-c2ccccc2)nc1-c1ccc2c(c1)OCO2	1.0	6.7	-3.5	-3.8	4.6	4.6
Cc1cc(C(=O)N2CCCC(C(=O)c3cccc(C(F)(F)F)c3)C2)nc(C)n1 (stereo unspecified)	13.6*	5.4	-1.3	-9.0	0.9	-0.1
COc1ccc(CC(=O)NCc2ccc3c(c2)cc(C)n3C)cc1	1.6	12.4	-4.5	-0.2	0.1	5.3
CN(C)c1ccnc2sc(C(=O)c3ccc(Br)cc3)c(N)c12	-6.2	3.0	-5.3	72.5*	0.0	2.5
CCCCNC(=O)C(C#N)c1nc2ccccc2nc1N1CCCC1 (stereo unspecified)	x	x	x	-28.7	x	x
COC(=O)C1CCN(C(=O)c2cc3c(=O)n4cccc(C)c4nc3n2Cc2ccccc2)CC1	0.6	-8.3	-2.8	-13.4	-0.8	-0.6
CCOc1ccc(N/C=C/C(=O)c2ccc(OC)cc2)c([N+](=O)[O-])c1	-1.2	4.0	-5.8	58.9*	-0.1	1.8
CCCCC1=CC2=C(c3ccco3)C(=O)C(C)(OC(=O)c3ccc(OC)cc3)C(=O)C2=CN1Cc1ccc2c(c1)OCO2 (stereo unspecified)	-1.4	9.6	-7.3	-0.2	-0.2	-7.2
C=CCNC(=O)C1CC(=O)N(c2ccc(OCC(=O)Nc3ccc(C)cc3)cc2)C1 (stereo unspecified)	-3.0	-0.8	-0.5	3.9	-1.2	-1.7
Cn1cc(/C=C2\SC(=S)N(NC(=O)c3cccc(Cl)c3)C2=O)c2ccccc21	x	x	2.0	164.9*	0.4	-68.0
SMILES	LANA-H2B inh	GLD-1 RNA inh	Keap1-Nrf2 PPI	EBV gp42 inh	LANA DNA inh	E coli Lon inh	others
COc1ccc(N(CC(=O)Nc2cc(Cl)ccc2C)S(=O)(=O)c2c(C)noc2C)cc1	51.4*	5.4	-2.9	x	-0.8	7.2
O=C(N/N=C/c1cccc(F)c1)c1cc(-c2ccco2)nc2ccccc12	6.6	3.9	-6.4	65.7*	-3.0	-8.4
Cc1ccc(/C=C2\SC(=S)N(/N=C/c3cc([N+](=O)[O-])ccc3O)C2=O)o1	4.6	4.4	8.7	-9.7	73.6*	-2.1
CN(C)CCNC(=O)C1CC(=O)N(c2ccc(F)c(Cl)c2)C1 (stereo unspecified)	93.7*	-0.1	2.9	-15.3	0.2	-10.7
Nc1ccc(-c2nc3ccc(C(=O)O)cc3s2)cc1	-11.8	0.7	-4.7	98.8*	51.3	-5.6
O=C(NCCCn1ccnc1)c1ccc2c(c1)OCCO2	2.8	5.6	-2.0	90.2*	1.0	13.5
Cc1cc(C)cc(Cn2cc(CN3CC(N4CCN(Cc5ccccc5F)CC4)CS3(=O)=O)nn2)c1 (stereo unspecified)	x	x	x	x	x	4.1
COc1ccccc1N1CCN(C(=O)c2ccco2)CC1	16.5*	-1.0	-1.9	x	0.6	0.9
Cc1ccc(C(=O)ONc2ccc(N=NC(=O)c3ccccc3O)cc2)cc1	2.8	10.2	-0.9	92.6*	-0.6	2.7
C=CCNC(=O)c1cccc2c1C(=O)c1ccc(N3CCCC3)cc1S2(=O)=O	3.6	43.2*	-7.0	x	5.2	-35.0
CC(C)(C)C(=O)Nc1cccc(OC(F)(F)C(F)Cl)c1 (stereo unspecified)	32.2*	-3.8	3.6	-15.2	-0.3	-1.6
CC(C)(C)OC(=O)NCCCCCc1nnc(SCc2c(F)cccc2Cl)o1	14.4*	-2.6	-1.4	-10.7	0.0	-2.4
COc1cccc(C(=O)N2CCN(C(=O)c3cccc(F)c3)CC2)c1	-0.3	53.1*	-4.0	-35.7	2.1	-3.7	GLD1 RNA confirm=4.7
COCCN(CCOC)Cc1c(O)ccc2c1O/C(=C\c1ccco1)C2=O	9.2	72.3*	1.3	x	64.9*	-0.4
Cc1ccc(OCc2nnc(SC(C)C(=O)O)n2Cc2ccccc2)cc1 (stereo unspecified)	10.7*	4.7	1.5	-17.7	-0.5	-1.7
O=C1CCC/C(=N/NC(=O)c2ccc(CN3c4cccc5cccc(c45)S3(=O)=O)cc2)C1	-1.2	40.3*	-3.4	0.2	1.4	-2.1	GLD1 RNA confirm=2.0
